Source: PubChem BioAssay (several laboratories)
Shown are actives, neighbours in structure and some others; about 5.4% of the full set was active somewhere.
SMARCA2 activ: increases SMARCA2 function in MMTV reporter cells; AID 652017; activation, % at 9.1 µM; MG213 cells, MMTV-luciferase reporter, dexamethasone, overnight; 1% of 370,000 active; in the data active means activation above about 7.8%;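 further: 0% = vehicle wells and 100% = reference activator wells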
PfM18AAP inh-1: PfM18AAP enzyme inhibition | recombinant PfM18AAP, H-Glu-NHMec fluorogenic cleavage | inhibition, % at 7.35 µM | AID 1822 | 1.2% of 290,000 active;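 active means inhibition above the campaign mean inhibition over all tested compounds plus 3 SD, cut at about 28% in these data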;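 further: 0% = plate median of test compound wells and 100% = 2 mM ZnCl2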
GASC-1 inh: human JMJD2C demethylase inhibition. inhibition, % at 2.35 µM. Q9H3R0. AID 2099. 0.069% of 330,000 active. GST-JMJD2C(1-420) H3K9me3 demethylation, DELFIA europium;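 active means more than half of a compound's replicate wells show inhibition beyond 50%, single wells judged on their own value; inconclusive means some, but no more than half, of replicates pass 50% inhibition; inactive means no replicate passes 50% inhibition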;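 further: signal counts dimethyl H3K9 product captured on neutravidin plate; 0% = median of DMSO wells and 100% = 0.3 times that DMSO median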
ALR inh: inhibitors of human sulfhydryl oxidase ALR; 3.8% of 290,000 active; purified ALR, DTT oxidation, H2O2 HRP-luminol luminescence; inhibition, % (no concentration beside the values); AID 485317;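 active means mean replicate inhibition above about 79%, with every replicate also reaching it, limit read from the data; inconclusive means only one of the two criteria met; inactive means mean below limit and not every replicate reaching it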
Target sequence (P55789 whole entry, looked up): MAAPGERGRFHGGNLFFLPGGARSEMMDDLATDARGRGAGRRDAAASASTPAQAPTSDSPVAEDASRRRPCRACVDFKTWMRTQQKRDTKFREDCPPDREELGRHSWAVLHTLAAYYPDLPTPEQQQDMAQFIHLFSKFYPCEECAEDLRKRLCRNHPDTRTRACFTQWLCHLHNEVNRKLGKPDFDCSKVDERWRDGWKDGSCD
MIN6 prolif: induces beta-cell replication in MIN6 cells. MIN6 cells proliferation, ATPlite luminescence, 48 h; cells starved in 0.2% serum; 100% = growth in 10% serum. proliferation, % at 10 µM. 0.29% of 330,000 active. AID 2380;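 active means compounds whose signal lies at least 3.5 SD above the mean of all wells on their plate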;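 further: 0% = DMSO-treated cells in low-serum medium and 100% = 10% serum control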
Exocytosis inh: blocks lytic granule exocytosis | inhibition, % at 10 µM | 0.66% of 360,000 active | TALL-104 LAMP-1 surface exposure, flow cytometry; cells stimulated with thapsigargin and PMA;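 active means inhibition above about 55%, limit read from the data; inconclusive means no clear call, values can overlap the other calls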
PfM18AAP inh-2: confirmation of Plasmodium falciparum M18 aspartyl aminopeptidase inhibitors | 28% of 2,400 active | recombinant PfM18AAP, H-Glu-NHMec fluorogenic cleavage | inhibition, % at 7.35 µM | shares compounds with PfM18AAP inh-1;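 active means mean inhibition over replicate wells above the hit cutoff set for the earlier primary screen, cut at about 29% in these data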;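 further: 0% = median of test compound wells and 100% = 2 mM ZnCl2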
CTSL1 confirm: Cathepsin L (human) inhibition, confirmation | shares compounds with PfM18AAP inh-1 | purified cathepsin L1, Z-Leu-Arg-MCA fluorescence | inhibition, % at 5.96 µM | 2,400 tested, under 10 active;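 active means average inhibition across replicates above the hit cutoff set in the earlier primary screen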;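 further: 0% = median of test compound wells and 100% = Z-Phe-Ala-diazomethylketone 1 µM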
Target sequence (P07711 whole entry, looked up): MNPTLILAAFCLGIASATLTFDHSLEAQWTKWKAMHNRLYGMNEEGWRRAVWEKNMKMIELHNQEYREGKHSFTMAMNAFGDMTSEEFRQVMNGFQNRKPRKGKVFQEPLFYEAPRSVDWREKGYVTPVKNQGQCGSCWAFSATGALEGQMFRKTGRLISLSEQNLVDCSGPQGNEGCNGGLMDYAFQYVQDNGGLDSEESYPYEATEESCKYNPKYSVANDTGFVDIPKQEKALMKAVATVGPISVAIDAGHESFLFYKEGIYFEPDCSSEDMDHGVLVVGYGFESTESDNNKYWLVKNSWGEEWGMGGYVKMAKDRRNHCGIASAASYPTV
* marks the source's active call; other numbers are inactive results; ? = inconclusive; . = no result given.

SMILES	SMARCA2 activ	PfM18AAP inh-1	GASC-1 inh	ALR inh	MIN6 prolif	Exocytosis inh	PfM18AAP inh-2	CTSL1 confirm
CCc1cccc(Nc2cc(C)n(-c3cccc(CC)c3)c(=O)c2)c1	-1	.	.	.	.	.	.	.
O=C(Cn1cncn1)c1ccc(Cl)cc1	-1	59*	-6	-3	-4	3	36*	3
Nc1ccc(C(=O)Oc2ccc([N+](=O)[O-])cc2)c(O)c1	.	19	5	5	-5	.	-52	-3
CCOc1cc(C2C(C(=O)c3ccco3)=C(O)C(=O)N2CCc2ccccc2)ccc1O (configuration not stated)	2	33*	-3	22	-1	-1	-5	6
Cc1ccc(C(=O)C2C(=O)C3CCC2C3)cc1 (configuration not stated)	3	.	.	.	.	-18	.	.
COc1ccc2c(c1)c(C(=O)O)c(C)n2-c1ccccc1	0	2	-8	0	0	-3	.	.
S=C(NCc1cccnc1)Nc1ccc(Cl)c(Cl)c1	-6	8	4	3	-1	2	.	.
O=C1c2ccccc2CC1Sc1nnc(-c2ccncc2)o1 (configuration not stated)	0	46*	8	.	-1	1	-57	-4
Nc1[nH]c(C(=O)c2ccccc2)c(-c2ccc3ccccc3c2)c1C(=O)NCc1ccc(-c2ccccc2)cc1	-1	.	.	.	.	.	.	.
CCCC1=NN2C(=N)/C(=C\c3cc(C)n(Cc4ccccc4)c3C)C(=O)N=C2S1	-3	3	6	6	2	-5	.	.
COc1ccc(C(=O)NNC(=O)CNC(=O)C2CCCCC2)cc1	-3	-5	12	-5	3	2	.	.
O=C(CSc1nncn1-c1cccnc1)Nc1ccccc1[N+](=O)[O-]	0	-9	0	-3	-3	-8	.	.
C/C(=N\Nc1nc(N)cc(Cl)n1)c1cccc([N+](=O)[O-])c1	-1	34*	8	19	-1	2	-45	3
O=C(CSc1nc2[nH]ncc2c(=O)[nH]1)Nc1cccc(Cl)c1	-2	.	16	2	-1	1	.	.
CN(CCO)c1ccc2c(c1)Oc1ccccc1CN(Cc1cn(Cc3ccccc3C(F)(F)F)nn1)S2(=O)=O	-5	.	.	.	.	.	.	.
Cc1ccc(C(=O)n2cnnc2N)cc1C	-2	44*	1	57	1	2	57*	-1
Oc1ccc(/C=N/n2c(COc3ccccc3)n[nH]c2=S)c(O)c1	-2	33*	-10	.	-2	6	12	3
Cc1cc(NN)nc(NS(=O)(=O)c2ccccc2)n1	-3	35*	-20	-1	-1	-2	4	-4
CC1(C)CC[C@]2(C(=O)O)CC[C@]3(C)C(=CC[C@@H]4[C@@]5(C)CC[C@H](O)C(C)(C)[C@@H]5CC[C@]43C)[C@@H]2C1	-2	.	.	-5	-8	21	.	.
O=C1CSC(=S)N1/N=C/c1cccnc1	-4	35*	17	.	-3	-5	11	0
COc1cc(/C=N/Nc2nc3ccccc3o2)cc(OC)c1O	0	43*	3	99*	-2	1	23	4
Cc1nn(-c2ccccc2)c(C)c1/C=N/NC(=O)c1cc(O)cc(O)c1	-1	-6	-7	29	-3	-1	.	.
CCOc1nc(SCCOc2ccc(C)cc2)nc(N(C)C)n1	-4	1	.	-3	-1	1	.	.
Cc1ccc(O)c(Nc2c3ccccc3nc3ccccc23)c1	1	43*	-1	99*	-5	53	-48	5
CN(C)c1cccc2c(C=C(C#N)C#N)ccc(N(C)C)c12	-2	6	-9	53	3	1	.	.
SMILES	SMARCA2 activ	PfM18AAP inh-1	GASC-1 inh	ALR inh	MIN6 prolif	Exocytosis inh	PfM18AAP inh-2	CTSL1 confirm
O=C(O)c1ccccc1N/N=C/C1=C(N2CCOCC2)C(=C\c2ccccc2)/CC1	1	5	-3	41	-6	4	.	.
CN(C)c1ccc(NC(N)=S)cc1	2	49*	-1	99*	0	-1	20	-3
CCC(=O)Nc1nc2ccc(NC(=O)COc3ccccc3)cc2s1	-2	43*	-15	-14	1	17	-42	-10
Cc1ccc(C)c(NC(=S)N2CCN(c3cccc(C(F)(F)F)c3)CC2)c1	1	-5	26	-14	-3	7	.	.
COc1ccc(S(=O)(=O)Nc2ccc(F)c(F)c2)cc1C(=O)N1CCOCC1	0	7	-9	.	-2	-8	.	.
Cc1ccc(C)c(N=Cc2cc3c(cc2[N+](=O)[O-])OCO3)c1	2	17	5	-11	2	-4	.	.
CC/C(Cc1ccccc1)=N\NC(=O)c1cc([N+](=O)[O-])cc([N+](=O)[O-])c1	-2	41*	32	-36	-3	-5	11	2
CC(C)(C)c1ccc(S(=O)(=O)NCC(=O)N2CCN(c3ncccn3)CC2)cc1	5	.	.	.	.	.	.	.
CC(C)Cn1c(N)c(C(=O)CSc2n[nH]c(N)n2)c(=O)n(C)c1=O	6	.	.	31	-4	3	.	.
COC(=O)[C@]12C[C@H](CC(=O)NCCCN3CCCC3=O)C(=O)N(CCC3=CCCCC3)C1=C[C@H](C1CCCC1)O[C@@H]2C	-3	.	.	.	.	.	.	.
C/C(CC(=O)Nc1ccc2ccccc2c1)=N\NC(=O)c1ccc(O)c(O)c1	-1	68*	-1	99*	-4	-5	50*	-2
NNc1nc2ccccc2c(=O)n1Cc1ccccc1	5	54*	4	34	-1	-9	39*	3
CCC1(c2ccccc2)NC(=S)N(c2ccc(C)c(C)c2)N1 (configuration not stated)	0	9	0	.	0	8	.	.
CN(C)C(=S)Nc1ccc2c(c1)OCO2	1	38*	13	22	-4	-6	5	1
COc1cc(/C=C/C(=O)OCC(=O)NCc2ccc(F)cc2)ccc1O	2	.	7	.	-3	-4	.	.
COc1ccc(NC(=O)c2sc3nc(N4CCOCC4)c4c(c3c2N)CC(C)(C)OC4)cc1	-1	36*	-2	-29	0	-8	-56	-8
O=C(N/N=C/c1cccnc1)c1cc(O)c(O)c(O)c1	0	40*	7	97*	-7	-7	6	-3
CC(=O)C1=C(c2ccccc2)NC(=O)NC1c1ccc(O)c(O)c1 (configuration not stated)	7	77*	6	99*	0	-3	71*	-6
Cc1cc2c(cc1C)-n1nnnc1C(N(C)Cc1ccccc1)C(=O)N2 (configuration not stated)	-5	.	.	.	.	-13	.	.
CCOC(=O)c1cc2sccc2n1CC(=O)N1CCN(C(=O)c2ccco2)CC1	-1	8	-6	-1	-4	0	.	.
Cc1cc(N2CCOCC2)ccc1/C=C1\SC(=O)N(C(C)C)C1=O	1	4	6	.	-2	0	.	.
O=[N+]([O-])c1cc2c(cc1/C=N\NS(=O)(=O)c1ccccc1)OCO2	-1	48*	46	0	-1	0	4	-5
